Only some compounds are listed: those with a hit (about 3.1% of all), similar ones and a draw of the others.
VDR inhibitor: Inhibitors of the vitamin D receptor (VDR): qHTS; Vitamin D3 receptor (Homo sapiens), P11473; VDR-SRC2-3 peptide fluorescence polarization, 2 h; Potency, µM, for inactives: max response, negative = inhibition, most hits filed as inhibitors; hit rate 0.93% among 400,000; also: potency is read from the fitted curve at half-maximal effect; % is scaled to controls: 0 for no effect and ±100 for the full control effect
Target sequence (P11473 whole entry, looked up): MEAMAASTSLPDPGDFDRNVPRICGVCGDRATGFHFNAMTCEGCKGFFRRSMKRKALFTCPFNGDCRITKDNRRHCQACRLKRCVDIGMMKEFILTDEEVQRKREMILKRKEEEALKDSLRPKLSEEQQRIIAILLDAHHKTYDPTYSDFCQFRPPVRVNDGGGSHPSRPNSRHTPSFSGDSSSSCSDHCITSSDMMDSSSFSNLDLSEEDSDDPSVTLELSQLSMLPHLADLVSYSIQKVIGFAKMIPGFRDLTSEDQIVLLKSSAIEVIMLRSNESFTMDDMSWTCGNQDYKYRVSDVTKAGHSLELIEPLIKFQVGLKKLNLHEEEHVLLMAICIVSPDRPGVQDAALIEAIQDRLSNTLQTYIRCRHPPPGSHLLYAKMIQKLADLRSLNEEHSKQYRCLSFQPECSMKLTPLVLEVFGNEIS
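Reagent solutions, kept cold and dark, are dispensed first; compounds are then pinned in at 23 nl, plates briefly spun, and incubated 2 h at ambient temperature. Inhibition of VDR–SRC2-3 peptide binding is read by fluorescence polarization.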
TSHR antagonist: Antagonists of the Thyroid Stimulating Hormone Receptor: HTS campaign; activity change, negative = inhibition, % at 11.5 µM; TSHR-expressing cells, TSH-stimulated cAMP HTRF, 2 h; hits give low values; Thyrotropin receptor (Homo sapiens), P16473; hit rate 0.2% among 330,000;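 active = activity change below a set negative limit, meaning inhibition stronger than a set level, cut at about -70% in these data; inconclusive = activity change between two set negative limits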; also: % is scaled to controls: 0 for no effect and ±100 for the full control effect
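TSHR-expressing cells, 200/well, pre-treated with compound, then stimulated with EC80 TSH (4nM final) for 2 hours at 37 deg C. cAMP measured by competitive HTRF: anti-cAMP cryptate antibody in lysis buffer plus cAMP-d2, read after 30 minutes at room temperature.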
PTAP TSG101 blk: qHTS Assay for Iinhibitors of HIV-1 Budding by Blocking the Interaction of PTAP/TSG101 | Tumor susceptibility gene 101 protein (Homo sapiens), Q99816 | Fluorescence polarization, FITC-PTAP peptide / Tsg101 binding | Potency, µM (highest dose often 115 µM), without a hit: at the top dose activity change, negative = inhibition, actives largely listed as inhibitors | 340,000 tested, under 10 active; active = well fitted inhibition curve with a large enough effect in the main read-out, with a control signal flat, not every such curve was filed as active; inconclusive = small, poorly fitted or top-dose-only effect, or effect the other way, or a change in a side signal; inactive = no such curve, though single readings can be large or run the other way; also: potency is read from the fitted curve at half-maximal effect; % of control where 0% means no effect
Target sequence (Q99816 whole entry, looked up): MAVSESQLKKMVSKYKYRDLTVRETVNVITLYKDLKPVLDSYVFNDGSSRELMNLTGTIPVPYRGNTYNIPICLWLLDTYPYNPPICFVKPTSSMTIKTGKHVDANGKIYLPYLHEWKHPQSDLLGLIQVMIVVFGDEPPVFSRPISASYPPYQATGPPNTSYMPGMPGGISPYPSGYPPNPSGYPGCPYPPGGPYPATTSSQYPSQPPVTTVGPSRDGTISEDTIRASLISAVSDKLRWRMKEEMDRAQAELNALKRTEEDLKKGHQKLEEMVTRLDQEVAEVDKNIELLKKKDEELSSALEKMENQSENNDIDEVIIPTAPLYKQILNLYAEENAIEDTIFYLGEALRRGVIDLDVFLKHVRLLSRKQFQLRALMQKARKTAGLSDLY
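Compounds were pin-transferred onto Tsg101 binding domain (10 uM final) in HEPES pH 7.5 buffer, then FITC-PTAP peptide was added at 50 nM final. After 20 min at RT, polarization reported peptide displacement across a qHTS concentration series.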
PLK1 PBD block: qHTS for Inhibitors of PLK1-PDB (polo-like kinase 1 - polo-box domain): Primary Screen; Potency, µM, for inactives: max response, negative = inhibition, most hits filed as inhibitors; AID 720504, 2013; Plk1 PBD binding of FITC phosphopeptide, fluorescence polarization; hit rate 2.8% among 360,000; Serine/threonine-protein kinase PLK1 (Homo sapiens), P53350; also: potency is read from the fitted curve at half-maximal effect; series mostly up to about 57 µM; % is scaled to controls: 0 for no effect and ±100 for the full control effect; nearly all actives have a fitted effect of over 65% in size
uPA generation: qHTS for Inhibitors of Cell Surface uPA Generation. cell surface uPA generation assay, qHTS. Potency, µM (titrated, usually from 38.3 µM), for the others: at the highest dose activity change, negative = inhibition, most hits filed as inhibitors. hit rate 0.31% among 330,000. AID 540303, 2011; active = well fitted inhibition curve with a large enough effect; inconclusive = small, poorly fitted or top-dose-only effect; inactive = no such curve, though single readings can be large or run the other way; tested in mouse RAW 264.7 cells; also: potency is read from the fitted curve at half-maximal effect; % is scaled to controls: 0 for no effect and ±100 for the full control effect; nearly all actives have a fitted effect of over 55% in size
VDR confirm: qHTS for Inhibitors of the vitamin D receptor (VDR): Hit Validation in Primary Screen; shares compounds with VDR inhibitor; VDR-coactivator inhibition assay, qHTS confirmation; Potency, µM, actives largely listed as inhibitors; hit rate 89% among 840; also: potency is read from the fitted curve at half-maximal effect
VDR FP: qHTS for Inhibitors of the vitamin D receptor (VDR): Hit Validation using a Fluorescein Assay; shares compounds with VDR inhibitor; VDR-coactivator binding, fluorescein fluorescence polarization; Potency, µM (titrated, usually from 57.1 µM), for the others: top-dose activity change, negative = inhibition, most hits filed as inhibitors; hit rate 48% among 840; AID 602200, 2012; also: potency is read from the fitted curve at half-maximal effect
VDR bla reporter: qHTS for Inhibitors of the vitamin D receptor (VDR): Hit Validation using a Beta-Lactamase Assay; hit rate 23% among 840; Potency, µM (highest dose often 46.1 µM), inactives show at the highest dose activity change, negative = inhibition, usual class: inhibitors; shares compounds with VDR inhibitor; AID 602202, 2012; VDR beta-lactamase reporter cells, FRET ratio; cells co-treated with VDR agonist LG190178; also: potency is read from the fitted curve at half-maximal effect; % is scaled to controls: 0 for no effect and ±100 for the full control effect
VDR viability: qHTS for Inhibitors of the vitamin D receptor (VDR): Hit Validation using a Cytotoxicity Assay; shares compounds with VDR inhibitor; cytotoxicity counter-screen, cell viability, qHTS; hit rate 18% among 840; AID 602204, 2012; Potency, µM (highest dose often 48.3 µM), for the others: at the highest dose activity change, negative = cytotoxicity, hits mostly cytotoxic;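 also: potency is read from the fitted curve at half-maximal effect; plate controls were DMSO for no effect and high-concentration cycloheximide for full effect; nearly all actives have a fitted effect of over 75% in size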
* = called active by the depositor; ? = inconclusive; . = not tested or not shown. Unless noted, calls follow the shape of the dose curve; as a rule, active = well fitted curve in the direction sought with a large enough effect; inconclusive = small, poorly fitted or top-dose-only effect, or another doubt; inactive = no such curve, though single readings can be large; an effect the other way counts as inactive or inconclusive.

SMILES	VDR inhibitor	TSHR antagonist	PTAP TSG101 blk	PLK1 PBD block	uPA generation	VDR confirm	VDR FP	VDR bla reporter	VDR viability
CCN(CC)S(=O)(=O)c1cccc(C(=O)Nc2cc3oc4ccccc4c3cc2OC)c1	14.0%	5.5	2.4%	3.6%	-6.5%	.	.	.	.
COc1cc(/C=N/N2C(=O)CSC2=S)cc(Br)c1O	?	-3.6	1.0%	?	0.3%	.	.	.	.
O=C(NCCc1ccccc1)c1cccc2c1C(=O)N(C1CCCCC1)C2	-12.8%	-5.0	-1.8%	-8.0%	-1.0%	.	.	.	.
O=C(CSc1ccccc1)Nc1nnc(COc2ccc(Cl)cc2)s1	39.8µM*	-11.2	0.4%	2.67µM*	-0.3%	2.99*	?	18.1%	23.7%
CCC(C)(C)C1CCC2(CC1)NC(=O)N(CC(=O)N1CCN(c3ccccc3OC)CC1)C2=O (centres undefined)	.	.	.	-13.6%	.	.	.	.	.
COCCCn1c(=O)c2sccc2n2c(CCCC(=O)Nc3cccc(OC)c3)nnc12	3.3%	.	.	.	.	.	.	.	.
Cc1ccc(-c2ccc(C3C(C#N)=C(N)Oc4n[nH]c(C)c43)o2)cc1 (centres undefined)	?	-5.3	-6.1%	?	-6.4%	.	.	.	.
Cc1ccc(S(=O)(=O)NNC(=O)C2COc3ccccc3O2)cc1 (centres undefined)	3.0%	-2.7	-2.8%	-0.5%	0.1%	.	.	.	.
O=[N+]([O-])/C=C/c1cn(Cc2ccc(F)cc2)c2ccccc12	20µM*	3.3	-4.3%	?	.	6.7*	?	20.6µM*	?
CN1C(=O)C2(NC(=O)c3ccccc3N2C)c2ccccc21 (centres undefined)	1.3%	-3.1	-2.6%	2.5%	9.3%	.	.	.	.
O=C(Nc1ccc(F)cc1F)c1cncc(Br)c1	12.1%	2.8	-6.4%	-2.0%	-0.2%	.	.	.	.
Nc1nnc(SCCOc2cccc(Br)c2)s1	17.5%	-32.0	-10.1%	-14.8%	.	.	.	.	.
CC(=O)N(C1=C(Cl)C(=O)c2ccccc2C1=O)C1CCCCC1	14.1µM*	-81.8*	2.3%	3.77µM*	-12.9%	11.9*	14.1µM*	5.8µM*	?
O=C(c1cccs1)c1no[n+]([O-])c1C(=O)c1cccs1	44.7µM*	14.9	0.1%	?	-11.6%	6.31*	3.55µM*	2.59µM*	2.99µM*
CSc1nnc(NC(=O)c2nc(S(=O)(=O)Cc3cccc(C)c3)ncc2Cl)s1	14.1µM*	?	0.9%	?	-2.4%	4.23*	?	5.8µM*	16.4µM*
NC(=O)c1c(NC(=O)c2cccs2)sc2c1CCCCCC2	-4.2%	1.8	-1.7%	-21.7%	-17.5%	.	.	.	.
Cc1cccc2c1N(Cc1ccccc1OCCC(C)C)C(=O)C2=O	22.4µM*	.	.	.	.	22.4*	10µM*	-9.3%	-19.4%
C[C@@H](N)C(=O)O	2.9%	.	.	.	.	.	.	.	.
CN1CCN(c2ncc3nc(CCc4ccccc4)c(=O)n(C)c3n2)CC1	-2.8%	.	.	.	.	.	.	.	.
O=S(=O)(c1ccccc1)c1nc(-c2ccc(F)cc2)oc1N1CCCCCC1	-16.3%	.	.	.	.	.	.	.	.
O=C(O)Cn1c(O)c(C2=c3ccccc3=NC2=O)sc1=O	10µM*	20.0	1.3%	-22.6%	-7.7%	13.4*	?	14.2%	10.4%
O=[N+]([O-])c1ccc2c(c1)S(=O)(=O)C=C2	12.6µM*	-13.7	.	.	.	22.4*	?	3.66µM*	5.97µM*
CCOC(=O)c1c(NC(=O)c2ccco2)n(C2CCCCC2)c2nc3ccccc3nc12	?	77.2	2.0%	-22.8%	-22.3%	3.16*	?	-20.3%	-7.4%
CC1CCN(c2ccc(-c3nc(C(C)C)no3)cc2[N+](=O)[O-])CC1	15.5%	.	.	.	.	.	.	.	.
Cc1cc(Br)cc2c1N(Cc1ccccc1OC(C)C)C(=O)C2=O	12.6µM*	.	.	.	.	3.98*	3.55µM*	23.1µM*	?
SMILES	VDR inhibitor	TSHR antagonist	PTAP TSG101 blk	PLK1 PBD block	uPA generation	VDR confirm	VDR FP	VDR bla reporter	VDR viability
O=S(=O)(/N=C(\Sc1ccc(Cl)cc1)c1ccccc1)c1ccccc1	?	-5.1	-1.6%	2.67µM*	-2.1%	7.08*	22.4µM*	1.7%	-2.1%
O=C(CCCN1C(=O)/C(=C/c2ccccc2Cl)SC1=S)NNC(=O)c1ccc(Cl)cc1Cl	7.0%	9.7	3.2%	-15.1%	-1.9%	.	.	.	.
O=C(CCN1C(=O)/C(=C/c2ccco2)SC1=S)Nc1ccc(O)cc1C(=O)O	?	-1.8	?	0.0%	1.9%	.	.	.	.
[O-]/[N+](=C\c1ccncc1)c1ccc(Br)cc1	44.7µM*	-7.4	0.3%	21.2µM*	1.5%	9.47*	?	6.0%	2.0%
c1ccc(CCc2nn3c(Cn4cnc5ccccc54)nnc3s2)cc1	?	2.0	-2.7%	6.7µM*	-12.5%	22.4*	20µM*	-3.1%	-9.0%
COc1ccccc1C(c1nnnn1CCc1ccccc1)N1CCN(c2ccccc2)CC1 (centres undefined)	-6.3%	7.1	1.1%	3.1%	7.0%	.	.	.	.
Cc1ccccc1/C=C/C(=O)c1ccc([N+](=O)[O-])o1	7.94µM*	-79.5*	-0.5%	?	?	5.97*	3.16µM*	8.2µM*	20.6µM*
CCS(=O)(=O)c1oc(-c2ccc(F)cc2)nc1S(=O)(=O)c1ccccc1	20µM*	.	.	.	.	4.47*	3.98µM*	5.8µM*	9.47µM*
Cc1cc(=O)oc2cc(OCC(=O)N3CCCC3)ccc12	-19.1%	.	-7.6%	-22.1%	-84.0%	.	.	.	.
CCc1ccc2c(c1)NC(c1cccnc1)=NC(c1ccc(C(C)(C)C)cc1)=N2	6.3%	.	.	.	.	.	.	.	.
O=C(/C=C/c1cccnc1)/C=C/c1cccnc1	12.6µM*	-9.4	-2.6%	-19.0%	?	2.67*	-14.1%	5.8µM*	14.6µM*
O=C(Cc1ccccc1)Nc1sc2c(c1C(=O)Nc1ccc(Cl)cc1)CCCC2	28.2µM*	.	.	.	.	3.16*	2.24µM*	-12.7%	6.8%
